Reference: PubChem BioAssay (NCATS)
“And” between values parts separate entries of the source, which are not always exact repeats. Equal values may be shown once. Results filed as inconclusive are left out. A number with no mark means an inactive call. Calls come from the whole dose curve; as a rule, active = well fitted curve in the direction sought with a large enough effect; inconclusive = small, poorly fitted or top-dose-only effect, or another doubt; inactive = no such curve, though single readings can be large or run the other way.

experiment: qHTS Assay for Identifying Gametocytocidal Compounds (AID 743244);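 note: actives lower the fluorescent signal which means gametocytes are killed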; conditions: P. falciparum 3D7 stage III-V gametocytes, alamarBlue, 72 h; max response: hits give low values
How it was run: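 A resazurin-based viability read-out was applied to mature P. falciparum gametocytes: 72 h compound treatment, then 24 h dye incubation, with falling fluorescence signalling gametocytocidal effect.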
% is set by controls: 0 for no effect and ±100 for the full control effect.

Row | Structure (SMILES) | max response
1 | C[C@H](NCCc1ccc(O)cc1)[C@H](O)c1ccc(O)cc1 | 10.2%
2 | O=C(O)C1=C(CSc2nnnn2CS(=O)(=O)O)CS[C@@H]2[C@H](NC(=O)[C@H](O)c3ccccc3)C(=O)N12 | -5.8%
3 | CNC(=O)c1c(I)c(C(=O)NCC(=O)Nc2c(I)c(C(=O)O)c(I)c(C(=O)NCCO)c2I)c(I)c(N(C)C(C)=O)c1I | 1.95%
4 | CCCC(=O)O | -0.429%
5 | O=[N+]([O-])c1c(Cl)cccc1-c1c[nH]cc1Cl | 0.263%
6 | NC[C@@H]1O[C@H](O[C@H]2[C@@H](O)[C@H](O[C@@H]3[C@@H](O)[C@H](N)C[C@H](N)[C@H]3O[C@H]3O[C@H](CO)[C@@H](O)[C@H](O)[C@H]3N)O[C@@H]2CO)[C@H](N)[C@@H](O)[C@@H]1O | 20.3%
7 | CC[C@@H]1/C=C(\C)C[C@H](C)C[C@H](OC)[C@H]2O[C@@](O)(C(=O)C(=O)N3CCCC[C@H]3C(=O)O[C@H](/C(C)=C/[C@@H]3CC[C@@H](Cl)[C@H](OC)C3)[C@H](C)[C@@H](O)CC1=O)[C@H](C)C[C@@H]2OC | -7.71%
8 | CC(C)CN(C[C@@H](O)[C@H](Cc1ccccc1)NC(=O)O[C@@H]1CCOC1)S(=O)(=O)c1ccc(N)cc1 | 12.1%
9 | CC(=O)Nc1c(I)c(C(=O)N[C@H]2C(O)O[C@H](CO)[C@@H](O)[C@@H]2O)c(I)c(N(C)C(C)=O)c1I (stereo partly drawn) | 5.57%
10 | NC(N)=NCC1COc2ccccc2O1 (stereo not drawn) | -11.6%
11 | Cc1ncc(C[n+]2csc(CCO)c2C)c(N)n1 | 2.57%
12 | CCC(=O)OC(OP(=O)(CCCCc1ccccc1)CC(=O)N1C[C@H](C2CCCCC2)C[C@H]1C(=O)O)C(C)C (stereo partly drawn) | 15.3%
13 | FC(F)OC(Cl)C(F)(F)F (stereo not drawn) | -3.13%
14 | CCN(CC)CCOC[C@H]1O[C@@H](O)[C@H](OCCN(CC)CC)[C@@H](O)[C@@H]1O | 6.01%
15 | CC(=NCc1ccccc1)c1ccccc1O | -2.19%
16 | C=C1CC[C@H](O)CC1=C/C=C1\CCC[C@]2(C)[C@@H]([C@H](C)CCCC(C)(C)O)CC[C@@H]12 | -5.02%
17 | CCc1cn([C@H]2C[C@H](O)[C@@H](CO)O2)c(=O)[nH]c1=O | 16.3%
18 | CN1C(=O)C[C@@H](C(=O)N[C@@H](Cc2cnc[nH]2)C(=O)N2CCC[C@H]2C(N)=O)NC1=O | 5.88%
19 | Cn1c(=O)c2c(ncn2CCOC(=O)C(C)(C)Oc2ccc(Cl)cc2)n(C)c1=O | 17.7%

Row | Structure (SMILES) | max response
20 | CCCCCCCCCCCC(=O)N(CCO)CCO | 11.9%
21 | O=C(O)[C@H]1CN(C/C=C/P(=O)(O)O)CCN1 | 12.3%
22 | C[C@@H]1C[C@H]2[C@@H]3CCC4=CC(=O)C=C[C@]4(C)[C@@]3(F)[C@@H](O)C[C@]2(C)[C@@]1(O)C(=O)COC(=O)c1cccc(S(=O)(=O)O)c1 | 12.5%
23 | CC(CN1c2ccccc2Sc2cccnc21)N(C)C (stereo not drawn) | 4.99%
24 | CCC(C)[C@@H](N)C(=O)O (stereo partly drawn) | -1.27%
25 | CC(C)[C@@H]1CC[C@@H](C)C[C@H]1OC(=O)c1ccccc1O | 9.93%
26 | CCOC(=O)[C@@H](N)CS | 0.746%
27 | NS(=O)(=O)c1cc2c(cc1Cl)NC(Cc1ccccc1)NS2(=O)=O (stereo not drawn) | 18.5%
28 | CC1(C)C(\C=C/C=C\C=C/C=C2/N(CCCCS(=O)(=O)O)c3ccc4ccccc4c3C2(C)C)=[N+](CCCCS(=O)(=O)[O-])c2ccc3ccccc3c21 | 2.8%
29 | CC1(C)[C@H]2CC[C@]1(C)[C@H](O)C2 | 0.139%
30 | COC1=C(OC)C(=O)C(C/C=C(\C)CC/C=C(\C)CC/C=C(\C)CC/C=C(\C)CC/C=C(\C)CC/C=C(\C)CC/C=C(\C)CC/C=C(\C)CC/C=C(\C)CCC=C(C)C)=C(C)C1=O | 1.6% and -2.73%
31 | CC(CC=O)CCCC(C)(C)O (stereo not drawn) | 6.46%
32 | CC(=O)N=c1sc(S(N)(=O)=O)nn1C | 3.69%
33 | CO[C@@]1(NC(=O)C2SC(=C(C(N)=O)C(=O)O)S2)C(=O)N2C(C(=O)O)=C(CSc3nnnn3C)CS[C@@H]21 (stereo partly drawn) | 10.6%
34 | CN[C@@H]1[C@@H](O)[C@@H](O[C@@H]2[C@@H](O)[C@H](O[C@H]3O[C@H](CN)[C@@H](O)[C@H](O)[C@H]3O)[C@@H](N)C[C@H]2NC(=O)C(O)CN)OC[C@]1(C)O (stereo partly drawn) | 16.8%
35 | CCOc1ccc(S(=O)(=O)O)c2cccnc12 | 1.62%
36 | C/C(=C\C(=O)OCCCCCCCCC(=O)O)C[C@@H]1OC[C@H](C[C@@H]2O[C@H]2[C@@H](C)[C@H](C)O)[C@@H](O)[C@H]1O | -6.76%
37 | CC(C)(CO)[C@@H](O)C(=O)NCCC(=O)NCCSSCCNC(=O)CCNC(=O)[C@H](O)C(C)(C)CO | 8.29%
38 | Cc1c(Cl)cccc1Nc1ncccc1C(=O)O | -5.77%
